Experiment [1] in a line: CCTE_Shafer_MEA_dev_burst_rate: CCTE's Neural Network Formation Assay for Burst Rate, Shafer Lab (AID 2284042).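 On AC50: potency for loss of burst rate below DMSO control.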 In a few lines: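 Exposure ran continuously over 12 days of network development in rat cortical cultures, with compound refreshed during full media changes on DIV 5 and 9. Single-electrode bursts per recording time, well-mean over active electrodes, trapezoidal AUC across days 5–12, fitted downward relative to DMSO.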

Experiment [2] can be described thus: CCTE_Shafer_MEA_dev_per_burst_interspike_interval: CCTE's Neural Network Formation Assay for Burst Interspike Interval, Shafer Lab (AID 2284044).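 Further: mean spike spacing inside bursts as AUC over recordings on days 5 7 9 12.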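 On AC50: potency for a decrease of within-burst interspike interval below DMSO level.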 The gist of the method: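 Neurons from rat cortex plated onto PEI-coated MEA wells with laminin […] at 1.5 x 10^5 cells/well, then treated from day 0. Media and compound fully replaced on DIV 5 and 9. Extracellular spontaneous firing recorded four times; interspike interval per burst summarised as AUC.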

Experiment [3] in a line: CCTE_Shafer_MEA_dev_burst_duration_mean: CCTE's Neural Network Formation Assay for Mean Burst Duration, Shafer Lab (AID 2284045).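 On AC50: curve fitted for loss meaning shorter burst duration than DMSO.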 In a few lines:
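Network-formation assay in primary rat cortical neurons; treatment spans twelve days of development. Mean burst duration per well is integrated by trapezoidal AUC and fitted in the loss-of-signal direction against DMSO baseline.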

Experiment [4] is described as follows: CCTE_Shafer_MEA_dev_interburst_interval_mean: CCTE's Neural Network Formation Assay for Mean Interburst Interval, Shafer Lab (AID 2284046).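 Further: well-mean interburst interval of bursting electrodes as AUC over four recording days; curve fitted for decrease in interburst interval relative to DMSO.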 In a few lines:
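Primary rat cortical neurons on PEI-coated 48-well MEA plates (laminin added with cells at plating) (16 electrodes/well), exposed from plating day 0 with renewal at DIV 5 and 9. Mean inter-burst interval averaged over bursting electrodes, AUC across days 5, 7, 9, 12; DMSO baseline.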

The nature of experiment [5]: CCTE_Shafer_MEA_dev_inter_network_spike_interval_mean: CCTE's Neural Network Formation Assay for Mean Inter-network Spike Interval, Shafer Lab (AID 2284047). In a few lines: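 Mean time between consecutive network-spike peaks, recorded extracellularly (adaptive spike detection) on DIV 5, 7, 9 and 12, summarized as trapezoidal AUC. Rat cortical cultures on MEAs dosed continuously days 0–12, re-dosed at feeds; loss-of-signal fit relative to DMSO.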

A short description of experiment [6]: CCTE_Shafer_MEA_dev_network_spike_number: CCTE's Neural Network Formation Assay for Number of Network Spikes, Shafer Lab (AID 2284048).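 Further: synchronized bursts across electrodes counted on days 5 7 9 12 and integrated as AUC.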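 On AC50: fit as a loss of signal meaning fewer network spikes than DMSO.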 In a few lines: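 Extracellular recordings from 16-electrode wells track network formation in rat cortical cultures under continuous treatment from plating. The endpoint is network spike number, expressed as AUC across DIV 5–12 relative to DMSO vehicle.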

The nature of experiment [7]: CCTE_Shafer_MEA_dev_network_spike_peak: CCTE's Neural Network Formation Assay for Mean Number of Electrodes in Network Spike, Shafer Lab (AID 2284049).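 On AC50: fitted for loss of signal meaning fewer electrodes in network spikes than DMSO.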 The gist of the method: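 Continuous 12-day exposure of rat cortical cultures, starting at plating, on MEA plates. Endpoint: electrodes participating in network-spike peaks, AUC across DIV 5–12, DMSO as negative control.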

Experiment [8] can be described thus: CCTE_Shafer_MEA_dev_spike_duration_mean: CCTE's Neural Network Formation Assay for Mean Spike Duration, Shafer Lab (AID 2284051).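 On AC50: potency for a decrease in mean network spike duration versus DMSO.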 In a few lines: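 Spontaneous activity was recorded on days 5, 7, 9 and 12 from rat cortical cultures grown on microelectrode arrays and dosed continuously from day 0, with media and compound renewed after the DIV 5 and 9 recordings. Network-spike duration was collapsed by area under the curve.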

The nature of experiment [9]: CCTE_Shafer_MEA_dev_network_spike_duration_std: CCTE's Neural Network Formation Assay for Standard Deviation of Network Spike Duration, Shafer Lab (AID 2284052).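 Further: hits are decreases in network spike duration SD versus DMSO vehicle.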 The gist of the method:
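Network spike duration variability was collapsed across recordings on days 5, 7, 9 and 12 by trapezoidal area-under-curve and fitted downward against DMSO. Cultures were rat cortical neurons on PEI-coated MEA plates, dosed continuously from plating, refed with compound DIV 5/9.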

A short description of experiment [10]: CCTE_Shafer_MEA_dev_per_network_spike_spike_number_mean: CCTE's Neural Network Formation Assay for Mean Number of Spikes in a Network Spike, Shafer Lab (AID 2284053). The gist of the method:
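Mean spike count within each network spike, taken in a 0.05 s window at its peak, was recorded on days 5, 7, 9 and 12 and integrated as trapezoidal area under the curve. Rat cortical cultures on MEA plates received continuous compound from day 0, refreshed at medium changes on DIV 5 and 9.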

Experiment [11] is described as follows: CCTE_Shafer_MEA_dev_per_network_spike_spike_percent: CCTE's Neural Network Formation Assay for Percent of Spikes in a Network Spike, Shafer Lab (AID 2284054). The gist of the method: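 Developing networks of rat cortical neurons are dosed at day 0 and recorded extracellularly four times up to day 12. The endpoint is the area under the curve of percent spikes in network spikes, fitted in the negative direction relative to DMSO.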

A short description of experiment [12]: CCTE_Shafer_MEA_dev_mutual_information_norm: CCTE's Neural Network Formation Assay for Mutual Information Normalization, Shafer Lab (AID 2284091).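 On AC50: mutual information between electrodes summarised as area under curve across four recording days; potency is for a decrease in mutual information relative to DMSO.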 The gist of the method:
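Exposure of primary rat cortical neurons began at plating and ran to DIV 12, with full media and treatment renewal after DIV 5 and 9 recordings. Mutual information AUC (DIV 5–12) was analysed for loss versus DMSO.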

Experiment [13] is described as follows: CCTE_Shafer_MEA_dev_correlation_coefficient_mean: CCTE's Neural Network Formation Assay for Mean Correlation Coefficient, Shafer Lab (AID 2284093).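 On AC50: well mean pairwise spike train correlation integrated as AUC over recording days 5 to 12; potency fitted for loss of correlation relative to DMSO vehicle wells.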 In a few lines:
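Primary rat cortical neurons on PEI-coated 48-well MEA plates (16 electrodes/well) were exposed from plating day 0 through DIV12, with compound renewed at DIV5 and 9. Pairwise spike correlations were averaged per well; trapezoidal AUC across DIV5, 7, 9, 12.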

The nature of experiment [14]: IUF_NPC1a_proliferation_area_72hr: Leibniz Research Institute for Environmental Medicine (IUF) 72-hour Neural Progenitor Cell Proliferation Area Assay (NPC1a) (AID 2284208). The gist of the method:
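Spheres of 0.3 mm are plated singly in growth-factor medium and exposed from day 0. After three days at 37C and 5% CO2, sphere area is measured by phase contrast imaging, with activity referenced to DMSO.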

Experiment [15] is described as follows: IUF_NPC1_viability_72hr: Viability Assessment at 72 hours in the Leibniz Research Institute for Environmental Medicine (IUF) Neural Progenitor Cell Proliferation Assay (NPC1) (AID 2284209). The gist of the method:
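Three-day continuous exposure of human neural progenitor spheres under EGF/FGF-driven proliferation; cell viability scored by alamar blue signal versus DMSO.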

Experiment [16] is described as follows: IUF_NPC2c_oligodendrocyte_migration_120hr: Leibniz Research Institute for Environmental Medicine (IUF) 120-hour Neural Progenitor Cell Migration Assay for Oligodendrocyte Migration (NPC2c) (AID 2284297). In a few lines: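 Read-out is the mean distance of O4-positive oligodendrocytes from the sphere core edge at 120 h, normalized to radial glia migration and fitted in the gain direction against DMSO. Spheres of primary human neural progenitors differentiated on laminin under continuous compound exposure.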

Experiment [17] can be described thus: IUF_NPC2a_radial_glia_migration_120hr: Leibniz Research Institute for Environmental Medicine (IUF) 120-hour Neural Progenitor Cell Migration Assay for Radial Glia Migration (NPC2a) (AID 2284298). The gist of the method: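 Readout: distance in um from sphere core edge to migration-area edge, derived from Hoechst nuclei density with a threshold-defined polynomial boundary. Spheres: hNPC, GW 16-19, 0.3 mm, on PDL/laminin; exposure 5 days; DMSO is baseline.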

A short description of experiment [18]: IUF_NPC2a_radial_glia_migration_72hr: Leibniz Research Institute for Environmental Medicine (IUF) 72-hour Neural Progenitor Cell Migration Assay for Radial Glia Migration (NPC2a) (AID 2284299). In a few lines:
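Spheres of human primary neural progenitors migrate on poly-D-lysine/laminin under compound exposure at 37C, 5% CO2. The 72 h radial glia migration distance comes from brightfield images, measured manually.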

Experiment [19] is described as follows: IUF_NPC2b_neuronal_migration_120hr: Leibniz Research Institute for Environmental Medicine (IUF) 120-hour Neural Progenitor Cell Migration Assay for Neuron Migration (NPC2b) (AID 2284300). In a few lines:
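Read-out is mean distance from sphere edge to each TUBB3-positive neuron at 120 h, expressed relative to radial glia migration distance and to DMSO baseline. Single 0.3 mm human NPC spheres differentiated on laminin under continuous compound exposure.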

Experiment [20] in a line: IUF_NPC3_neuronal_differentiation_120hr: Leibniz Research Institute for Environmental Medicine (IUF) 120-hour Neuronal Differentiation Assay (NPC3) (AID 2284301). The gist of the method: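 Neuronal differentiation of primary human neural progenitors measured by high-content imaging: percent TUBB3+ of Hoechst+ nuclei within migrated area at 120 h, seven-point serial dilution plus solvent control, gain or loss relative to DMSO.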

The structures appear in SMILES notation. Calls of active or inactive are those of the source. How the source made its calls: active means hit-call score of the fitted dose curve at least 0.9, where 1 is the maximum; inactive means score below 0.9.

The source of these data is PubChem BioAssay (EPA / NIEHS).

For `CNC(=N[N+](=O)[O-])NCC1CCOC1` (stereo not given), the call in experiment [1], in [2], in [3], in experiment [4], in experiment [5] and in experiment [6] was inactive. Further, the outcome in [7], in experiment [8], in experiment [9], in experiment [10], in experiment [11] and in experiment [12] was inactive. Moreover, the result in experiment [13], in experiment [14], in experiment [15], in experiment [16], in [17] and in [18] was inactive. Moreover, the molecule was classed as inactive in experiment [19] and in experiment [20].

As for `CC(C)CCCCCCCOP(=O)(Oc1ccccc1)Oc1ccccc1`, the result in experiment [1], in experiment [2], in experiment [3], in experiment [4], in experiment [5] and in experiment [6] was inactive. In addition, the result in experiment [7], in [8], in experiment [9], in experiment [10], in [11] and in experiment [12] was inactive. Besides, the result in experiment [13], in experiment [14], in [15], in experiment [16], in [17] and in experiment [18] was inactive. Besides, the result in experiment [19] and in experiment [20] was inactive.

Take `Cc1ccc(OP(=O)(Oc2ccc(C)cc2)Oc2ccc(C)cc2)cc1` (tested in a mixture with another compound): the molecule was classed as inactive in [1], in experiment [2], in [3], in experiment [4], in [5] and in [6]. For the same molecule, the molecule was called inactive in experiment [7], in [8], in experiment [9], in [10], in experiment [11] and in experiment [12]. For the same molecule, the call in [13], in experiment [14], in experiment [15], in [16], in experiment [17] and in experiment [18] was inactive. The molecule was classed as inactive in experiment [19] and in experiment [20].

For the molecule `CC1(C)[C@H](C(=O)O[C@H](C#N)c2cccc(Oc3ccccc3)c2)[C@@H]1C=C(Br)Br`, the AC50 in [1] is 3.86 µM (active); in [2], 15 µM (active); in [3], 5.29 µM (active); in [6], 0.853 µM (active); in [7] it was 7.55 µM (active); in [8] it was 6.4 µM (active). Besides, the AC50 in experiment [9] is 3.82 µM (active); in experiment [10], 3.96 µM (active); in experiment [11], 1.8 µM (active); in [12] it was 0.641 µM (active); in [13], 2.04 µM (active); in experiment [17], 0.0654 µM (active). Besides, in experiment [18], the AC50 is 0.67 µM (active). Besides, the result in [4], in [5], in experiment [14], in experiment [15], in experiment [16] and in [19] was inactive. In addition, the molecule was called inactive in experiment [20].
